Experimental findings from the OligoGym collection are described below.
Also: reference of the scale not given here.

The target in the first assay is DSPP. As to the kind of experiment: pooled miR-30 sensor sort-seq; sequence = guide strand. The settings on record: shRNA.
Sequence TTTATCCTCTTTACCTTCGTTG gave a sensor-assay potency score (higher = more potent) of -0.331.

The sequence TTGCTATCACTGCTGTTGCTGC showed a sensor-assay potency score (higher = more potent) of -0.741.

As for TTCTCTATGGTTGAGCTTCTGG, the sensor-assay potency score (higher = more potent) was -0.413.

In the case of TTGCTGTCACTGCTGTCGCTGC, the sensor-assay potency score (higher = more potent) was -0.804.

As to TACTATCTGAATTTTGACCTAT, the sensor-assay potency score (higher = more potent) was 0.43.

With TTGGACAACAGCGACATCCTCA, the sensor-assay potency score (higher = more potent) was 0.0891.

TTTTTCGACATGTCTCTCCAGT: the sensor-assay potency score (higher = more potent) is -0.00978.

In a further assay the target is DTNBP1. The description is as above. The note with it: shRNA.
TTTCTTGTAATTCTCCAGTTGC yielded a sensor-assay potency score (higher = more potent) of -0.554.

In the case of TCACTTAAAGTCTTCAGCCCGG, the sensor-assay potency score (higher = more potent) is -0.801.

TTTGCTTCTCTTGACTTGTCAC: the sensor-assay potency score (higher = more potent) worked out at 0.23.

TATTTTTCTTGTAATTCTCCAG showed a sensor-assay potency score (higher = more potent) of -0.412.

In turn, TCTAGTTCAGCTTTGAAGGTTT displayed a sensor-assay potency score (higher = more potent) of 0.0978.

On to TCATCGGACTGAACAACGGGGG, for which the sensor-assay potency score (higher = more potent) is -0.232.

The sequence ATTTTTCTTGTAATTCTCCAGT gave a sensor-assay potency score (higher = more potent) of -0.545.

On to TTCCTCAAAAAACTTCTGCCGC, for which the sensor-assay potency score (higher = more potent) was -0.552.

Sequence TGACTTGTCACTTAAAGTCTTC had a sensor-assay potency score (higher = more potent) of -0.418.

With TTTTCTTGTAATTCTCCAGTTG, the sensor-assay potency score (higher = more potent) was -0.365.

The sequence TAAGTCTTCCAGATGCAGCAGG displayed a sensor-assay potency score (higher = more potent) of -0.317.

For TAAAACAACCTGGCTTTCCAGG, the sensor-assay potency score (higher = more potent) is -0.923.
